Here are results for one sequence from PMC7862700, “An all-to-all approach to the identification of sequence-specific readers for epigenetic DNA modifications on cytosine”.

Holding throughout (assay): DAPPL (digital affinity profiling via proximity ligation, sequencing); 10 mM Tris-HCl pH 7.5, 50 mM NaCl, 1 mM DTT, 4% glycerol, room temperature, 30 min; GST-TFs on glutathione beads, 16-mer random dsDNA library, 0.1% formaldehyde crosslink after washing; high values mean tight binding
For one test, the target named is T1, FLI1 (Homo sapiens, UniProt Q01543 1-452).
T1 sequence: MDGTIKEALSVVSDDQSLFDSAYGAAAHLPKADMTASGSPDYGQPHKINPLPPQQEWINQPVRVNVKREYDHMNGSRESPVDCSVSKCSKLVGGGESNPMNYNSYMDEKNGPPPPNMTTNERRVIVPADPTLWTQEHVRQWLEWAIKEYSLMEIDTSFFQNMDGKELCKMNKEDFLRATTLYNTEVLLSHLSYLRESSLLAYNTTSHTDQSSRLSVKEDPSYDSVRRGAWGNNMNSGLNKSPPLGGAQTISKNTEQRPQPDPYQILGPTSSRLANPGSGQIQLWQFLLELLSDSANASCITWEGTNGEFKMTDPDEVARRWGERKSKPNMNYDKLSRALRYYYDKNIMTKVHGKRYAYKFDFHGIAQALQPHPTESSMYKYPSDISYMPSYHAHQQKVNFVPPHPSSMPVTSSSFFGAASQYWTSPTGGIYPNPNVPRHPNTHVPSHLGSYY
The settings on record: protein: recombinant; tags: N-terminal GST; dsDNA, one strand shown. The method in brief:
(§1)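 In yeast, human transcription factors were expressed with a GST fusion, then pulled down on glutathione beads and given DNA barcodes. Pooled with a tag-only sample, they were exposed to 200 nmole of a 16-mer random double-stranded DNA library (Tris/NaCl/DTT/glycerol buffer, room temperature, 30 min), washed, crosslinked with 0.1% formaldehyde, proximity-ligated using BsaI/T4 ligase for 1 h at 37 °C, PCR-amplified and read on an Illumina NextSeq500. Each hexamer's frequency of reads for a factor, divided by the matching frequency for the tag-only sample, gives the binding signal.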

Another test deals with T2, ELK1 (Homo sapiens, UniProt P19419 1-428).
T2 sequence: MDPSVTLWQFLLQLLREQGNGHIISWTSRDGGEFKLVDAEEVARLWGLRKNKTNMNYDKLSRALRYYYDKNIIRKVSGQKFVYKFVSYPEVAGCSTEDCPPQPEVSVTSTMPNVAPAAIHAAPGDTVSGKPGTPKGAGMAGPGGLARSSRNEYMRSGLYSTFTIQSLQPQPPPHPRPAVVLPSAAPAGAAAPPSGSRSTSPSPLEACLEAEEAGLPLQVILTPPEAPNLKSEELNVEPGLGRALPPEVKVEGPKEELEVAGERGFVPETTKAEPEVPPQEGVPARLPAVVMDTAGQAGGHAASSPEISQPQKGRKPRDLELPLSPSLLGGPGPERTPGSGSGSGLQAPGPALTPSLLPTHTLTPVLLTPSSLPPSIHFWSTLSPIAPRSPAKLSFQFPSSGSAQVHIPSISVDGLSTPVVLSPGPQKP
Conditions: protein: recombinant; tags: N-terminal GST; dsDNA, one strand shown. A digest of the protocol: as §1

A further test addresses T3, GABPA (Homo sapiens, UniProt Q06546 1-454).
T3 sequence: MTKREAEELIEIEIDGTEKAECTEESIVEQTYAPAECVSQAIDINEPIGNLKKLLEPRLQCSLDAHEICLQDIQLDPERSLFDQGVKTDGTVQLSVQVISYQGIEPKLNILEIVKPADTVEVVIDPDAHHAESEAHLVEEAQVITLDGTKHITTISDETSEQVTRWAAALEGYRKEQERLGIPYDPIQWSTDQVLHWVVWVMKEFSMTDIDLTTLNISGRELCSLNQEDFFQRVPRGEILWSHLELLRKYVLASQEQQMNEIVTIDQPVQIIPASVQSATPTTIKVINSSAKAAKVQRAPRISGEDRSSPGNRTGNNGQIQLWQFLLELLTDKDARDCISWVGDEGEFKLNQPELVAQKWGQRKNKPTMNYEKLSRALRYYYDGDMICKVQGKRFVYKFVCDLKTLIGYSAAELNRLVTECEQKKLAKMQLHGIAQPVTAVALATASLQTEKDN
The settings on record: protein: recombinant; tags: N-terminal GST; dsDNA, one strand shown. A digest of the protocol: as §1

The target in the next test is T4, ERG (Homo sapiens, UniProt P11308 1-479).
T4 sequence: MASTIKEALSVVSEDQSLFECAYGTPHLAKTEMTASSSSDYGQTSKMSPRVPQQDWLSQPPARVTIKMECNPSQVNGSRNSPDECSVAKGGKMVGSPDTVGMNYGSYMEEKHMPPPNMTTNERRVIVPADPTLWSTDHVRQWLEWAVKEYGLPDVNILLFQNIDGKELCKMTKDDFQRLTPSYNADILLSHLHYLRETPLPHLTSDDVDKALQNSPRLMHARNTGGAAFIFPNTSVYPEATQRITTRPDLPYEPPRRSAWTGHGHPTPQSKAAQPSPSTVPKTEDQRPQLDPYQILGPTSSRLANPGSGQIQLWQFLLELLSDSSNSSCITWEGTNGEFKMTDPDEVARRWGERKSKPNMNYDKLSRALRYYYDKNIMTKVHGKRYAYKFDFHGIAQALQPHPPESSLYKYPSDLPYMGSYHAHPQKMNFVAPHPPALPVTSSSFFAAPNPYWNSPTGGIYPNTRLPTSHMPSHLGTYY
The settings on record: protein: recombinant; tags: N-terminal GST; dsDNA, one strand shown. A digest of the protocol:
as §1

The target of the next test is ELF1 (Homo sapiens, UniProt P32519 1-619). Conditions: protein: recombinant; tags: N-terminal GST; dsDNA, one strand shown. A digest of the protocol: as §1
Another test has as its target T5, EHF (Homo sapiens, UniProt Q9NZC4 1-300).
T5 sequence: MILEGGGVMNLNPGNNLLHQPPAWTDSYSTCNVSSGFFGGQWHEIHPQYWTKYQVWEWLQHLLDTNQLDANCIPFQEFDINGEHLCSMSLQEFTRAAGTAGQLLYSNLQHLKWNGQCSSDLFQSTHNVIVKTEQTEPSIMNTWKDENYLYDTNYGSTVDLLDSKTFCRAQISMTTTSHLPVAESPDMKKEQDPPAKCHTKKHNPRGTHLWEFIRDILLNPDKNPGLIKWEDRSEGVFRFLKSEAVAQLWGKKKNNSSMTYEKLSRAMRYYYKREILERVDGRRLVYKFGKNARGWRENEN
The settings on record: protein: recombinant; tags: N-terminal GST; dsDNA, one strand shown. A digest of the protocol: as §1

The next test has as its target SPI1 (Homo sapiens, UniProt P17947 1-270). Conditions: protein: recombinant; tags: N-terminal GST; dsDNA, one strand shown. A digest of the protocol:
as §1

The target in a further test is SPIB (Homo sapiens, UniProt Q01892 1-262). The settings on record: protein: recombinant; tags: N-terminal GST; dsDNA, one strand shown. The method in brief:
as §1

Another test has as its target T6, ELK3 (Homo sapiens, UniProt P41970 1-407).
T6 sequence: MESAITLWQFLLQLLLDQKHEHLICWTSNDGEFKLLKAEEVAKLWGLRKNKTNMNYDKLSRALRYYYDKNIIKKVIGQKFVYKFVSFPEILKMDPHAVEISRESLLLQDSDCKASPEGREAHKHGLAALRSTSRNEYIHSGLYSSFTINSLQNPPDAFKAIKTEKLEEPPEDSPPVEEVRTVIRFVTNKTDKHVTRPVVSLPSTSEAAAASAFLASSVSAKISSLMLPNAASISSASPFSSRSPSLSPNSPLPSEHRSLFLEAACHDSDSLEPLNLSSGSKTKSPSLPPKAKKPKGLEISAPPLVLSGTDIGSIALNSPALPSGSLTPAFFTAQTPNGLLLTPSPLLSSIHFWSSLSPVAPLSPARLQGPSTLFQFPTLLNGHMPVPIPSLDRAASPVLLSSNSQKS
Conditions: protein: recombinant; tags: N-terminal GST; dsDNA, one strand shown. A digest of the protocol:
as §1

The next test addresses T7, FEV (Homo sapiens, UniProt Q99581 1-238).
T7 sequence: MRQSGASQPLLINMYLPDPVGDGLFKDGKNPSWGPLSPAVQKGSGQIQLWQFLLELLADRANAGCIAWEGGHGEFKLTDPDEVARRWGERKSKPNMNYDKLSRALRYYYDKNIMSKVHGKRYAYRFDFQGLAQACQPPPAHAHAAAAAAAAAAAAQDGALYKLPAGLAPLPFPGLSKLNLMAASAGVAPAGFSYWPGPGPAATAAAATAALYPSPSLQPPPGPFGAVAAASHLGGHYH
Conditions: protein: recombinant; tags: N-terminal GST; dsDNA, one strand shown. The method in brief: as §1

In a further test the target is ETV5 (Homo sapiens, UniProt P41161 1-510). Conditions: protein: recombinant; tags: N-terminal GST; dsDNA, one strand shown. A digest of the protocol:
as §1

The next test deals with HSF1 (Homo sapiens, UniProt Q00613 1-529). The settings on record: protein: recombinant; tags: N-terminal GST; chain copies: 3; dsDNA, one strand shown. The method in brief: as §1
The target of the next test is T8, SPIC (Homo sapiens, UniProt Q8N5J4 1-248).
T8 sequence: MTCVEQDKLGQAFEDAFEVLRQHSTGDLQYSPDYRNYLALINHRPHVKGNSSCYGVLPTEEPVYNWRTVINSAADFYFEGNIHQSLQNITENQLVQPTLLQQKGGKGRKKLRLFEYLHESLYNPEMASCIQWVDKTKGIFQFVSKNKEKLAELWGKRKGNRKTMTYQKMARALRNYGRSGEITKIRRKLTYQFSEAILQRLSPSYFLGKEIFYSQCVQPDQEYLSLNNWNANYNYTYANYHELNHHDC
The settings on record: protein: recombinant; tags: N-terminal GST; dsDNA, one strand shown. The method in brief:
as §1

For the next test, the target named is ELF4 (Homo sapiens, UniProt Q99607 1-663). Conditions: protein: recombinant; tags: N-terminal GST; dsDNA, one strand shown. The method in brief: as §1
In a further test the target is T9, ELK4 (Homo sapiens, UniProt P28324-2 1-405).
T9 sequence: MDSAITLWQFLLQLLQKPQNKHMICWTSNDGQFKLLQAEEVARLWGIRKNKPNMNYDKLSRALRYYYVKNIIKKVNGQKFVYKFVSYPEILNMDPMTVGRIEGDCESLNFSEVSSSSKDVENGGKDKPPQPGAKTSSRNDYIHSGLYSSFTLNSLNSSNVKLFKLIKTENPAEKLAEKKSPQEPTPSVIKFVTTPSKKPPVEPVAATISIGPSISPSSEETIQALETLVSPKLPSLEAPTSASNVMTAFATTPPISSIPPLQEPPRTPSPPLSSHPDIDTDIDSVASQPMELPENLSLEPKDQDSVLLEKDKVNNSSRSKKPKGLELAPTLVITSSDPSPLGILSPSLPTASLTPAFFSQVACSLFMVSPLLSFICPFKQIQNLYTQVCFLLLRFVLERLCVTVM
Conditions: protein: recombinant; tags: N-terminal GST; dsDNA, one strand shown. The method in brief: as §1

In a further test the target is T10, ETV2 (Homo sapiens, UniProt O00321 1-342).
T10 sequence: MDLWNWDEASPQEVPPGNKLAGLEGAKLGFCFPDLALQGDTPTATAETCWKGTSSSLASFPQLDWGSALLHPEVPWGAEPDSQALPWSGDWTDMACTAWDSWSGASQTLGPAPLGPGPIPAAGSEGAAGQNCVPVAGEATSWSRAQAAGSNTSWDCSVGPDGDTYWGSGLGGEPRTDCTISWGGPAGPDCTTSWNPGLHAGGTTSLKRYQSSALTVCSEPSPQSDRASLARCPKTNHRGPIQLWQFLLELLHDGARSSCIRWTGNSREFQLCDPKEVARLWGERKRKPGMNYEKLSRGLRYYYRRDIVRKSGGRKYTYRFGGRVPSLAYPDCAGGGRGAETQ
Conditions: protein: recombinant; tags: N-terminal GST; dsDNA, one strand shown. A digest of the protocol: as §1

In a further test the target is T11, ELF3 (Homo sapiens, UniProt P78545 1-371).
T11 sequence: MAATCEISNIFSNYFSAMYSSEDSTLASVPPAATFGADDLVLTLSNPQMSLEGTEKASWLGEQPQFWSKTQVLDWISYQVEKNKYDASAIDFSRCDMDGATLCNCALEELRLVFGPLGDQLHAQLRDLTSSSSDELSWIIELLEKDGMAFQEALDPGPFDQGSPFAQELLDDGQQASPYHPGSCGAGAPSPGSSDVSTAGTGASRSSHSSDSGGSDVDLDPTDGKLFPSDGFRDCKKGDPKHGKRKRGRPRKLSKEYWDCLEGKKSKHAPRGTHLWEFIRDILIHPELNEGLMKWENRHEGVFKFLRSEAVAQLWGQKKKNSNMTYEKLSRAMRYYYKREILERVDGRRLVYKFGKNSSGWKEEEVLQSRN
Conditions: protein: recombinant; tags: N-terminal GST; dsDNA, one strand shown. The method in brief:
as §1

A further test has as its target CRX (Homo sapiens, UniProt O43186 1-299). Conditions: protein: recombinant; tags: N-terminal GST; dsDNA, one strand shown. The method in brief: as §1
The next test addresses ETV1 (Homo sapiens, UniProt P50549 1-477). The settings on record: protein: recombinant; tags: N-terminal GST; dsDNA, one strand shown. A digest of the protocol: as §1

Chain of ELF1 (P32519 whole entry): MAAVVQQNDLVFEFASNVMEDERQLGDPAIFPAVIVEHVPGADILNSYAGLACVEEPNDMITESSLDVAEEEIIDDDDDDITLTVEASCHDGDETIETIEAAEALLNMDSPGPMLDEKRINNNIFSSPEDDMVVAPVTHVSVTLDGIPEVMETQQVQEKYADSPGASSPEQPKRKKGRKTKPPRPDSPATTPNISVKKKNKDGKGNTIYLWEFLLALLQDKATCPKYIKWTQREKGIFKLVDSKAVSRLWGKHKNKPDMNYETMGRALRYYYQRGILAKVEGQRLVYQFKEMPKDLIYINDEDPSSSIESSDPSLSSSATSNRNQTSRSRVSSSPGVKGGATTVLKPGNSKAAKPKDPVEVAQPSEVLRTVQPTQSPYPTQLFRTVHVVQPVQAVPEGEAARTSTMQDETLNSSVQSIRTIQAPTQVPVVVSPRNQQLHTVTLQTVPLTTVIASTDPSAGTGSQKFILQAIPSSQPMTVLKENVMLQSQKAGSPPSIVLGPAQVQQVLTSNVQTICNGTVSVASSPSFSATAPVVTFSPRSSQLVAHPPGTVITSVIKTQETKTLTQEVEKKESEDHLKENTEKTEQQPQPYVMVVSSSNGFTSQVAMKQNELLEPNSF
Chain of HSF1 (Q00613 whole entry): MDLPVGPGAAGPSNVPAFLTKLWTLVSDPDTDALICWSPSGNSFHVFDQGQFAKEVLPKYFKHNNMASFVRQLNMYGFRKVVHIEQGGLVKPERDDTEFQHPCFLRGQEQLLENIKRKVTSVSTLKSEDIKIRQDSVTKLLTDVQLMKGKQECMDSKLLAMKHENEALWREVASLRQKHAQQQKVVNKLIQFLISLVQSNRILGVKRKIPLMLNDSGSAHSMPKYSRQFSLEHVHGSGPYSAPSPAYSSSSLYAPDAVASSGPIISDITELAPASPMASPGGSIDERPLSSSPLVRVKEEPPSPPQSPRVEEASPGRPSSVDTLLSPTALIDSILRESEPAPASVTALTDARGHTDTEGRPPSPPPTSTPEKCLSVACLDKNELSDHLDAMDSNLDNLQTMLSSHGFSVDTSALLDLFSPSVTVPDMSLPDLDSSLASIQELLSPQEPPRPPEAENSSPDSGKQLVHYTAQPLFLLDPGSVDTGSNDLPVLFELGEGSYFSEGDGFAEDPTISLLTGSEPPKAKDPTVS
Chain of SPIB (Q01892 whole entry): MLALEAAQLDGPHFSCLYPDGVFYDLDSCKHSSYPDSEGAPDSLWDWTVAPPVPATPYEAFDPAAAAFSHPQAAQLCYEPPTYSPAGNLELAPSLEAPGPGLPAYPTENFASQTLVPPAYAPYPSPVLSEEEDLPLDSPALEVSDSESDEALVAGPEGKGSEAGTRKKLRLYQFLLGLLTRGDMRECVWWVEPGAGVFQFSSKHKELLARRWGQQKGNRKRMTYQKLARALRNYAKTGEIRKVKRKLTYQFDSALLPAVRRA
Chain of ETV5 (P41161 whole entry): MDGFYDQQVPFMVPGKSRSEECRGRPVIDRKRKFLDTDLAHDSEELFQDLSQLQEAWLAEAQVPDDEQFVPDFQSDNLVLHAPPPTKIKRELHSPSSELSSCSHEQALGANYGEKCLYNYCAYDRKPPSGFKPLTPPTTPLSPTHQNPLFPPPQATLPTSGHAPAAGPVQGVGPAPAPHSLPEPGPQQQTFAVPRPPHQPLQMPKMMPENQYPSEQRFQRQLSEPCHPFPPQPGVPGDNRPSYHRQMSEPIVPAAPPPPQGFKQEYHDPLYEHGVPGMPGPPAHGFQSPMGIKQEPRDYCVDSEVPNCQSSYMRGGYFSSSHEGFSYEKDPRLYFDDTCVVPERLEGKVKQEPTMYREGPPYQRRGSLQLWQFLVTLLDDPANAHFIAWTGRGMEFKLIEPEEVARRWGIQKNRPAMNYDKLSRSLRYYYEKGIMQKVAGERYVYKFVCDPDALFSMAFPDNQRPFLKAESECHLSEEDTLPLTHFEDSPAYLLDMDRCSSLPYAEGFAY
Chain of ELF4 (Q99607 whole entry): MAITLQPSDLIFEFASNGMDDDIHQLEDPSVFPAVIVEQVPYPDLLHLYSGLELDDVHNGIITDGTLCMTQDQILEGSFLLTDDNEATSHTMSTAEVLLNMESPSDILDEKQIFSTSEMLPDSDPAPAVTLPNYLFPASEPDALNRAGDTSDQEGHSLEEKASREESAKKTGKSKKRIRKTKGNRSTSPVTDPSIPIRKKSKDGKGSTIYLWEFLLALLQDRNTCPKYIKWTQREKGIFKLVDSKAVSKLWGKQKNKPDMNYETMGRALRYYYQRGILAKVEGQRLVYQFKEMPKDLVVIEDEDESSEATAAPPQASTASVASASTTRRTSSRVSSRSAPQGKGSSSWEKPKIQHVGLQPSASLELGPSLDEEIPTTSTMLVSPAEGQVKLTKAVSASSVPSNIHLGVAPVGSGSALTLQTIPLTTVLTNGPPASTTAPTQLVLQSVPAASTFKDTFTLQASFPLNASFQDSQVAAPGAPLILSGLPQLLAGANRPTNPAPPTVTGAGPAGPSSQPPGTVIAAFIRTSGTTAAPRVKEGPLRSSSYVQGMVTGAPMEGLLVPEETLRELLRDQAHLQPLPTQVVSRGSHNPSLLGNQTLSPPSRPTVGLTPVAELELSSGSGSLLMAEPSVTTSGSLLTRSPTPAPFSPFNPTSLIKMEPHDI
Chain of CRX (O43186 whole entry): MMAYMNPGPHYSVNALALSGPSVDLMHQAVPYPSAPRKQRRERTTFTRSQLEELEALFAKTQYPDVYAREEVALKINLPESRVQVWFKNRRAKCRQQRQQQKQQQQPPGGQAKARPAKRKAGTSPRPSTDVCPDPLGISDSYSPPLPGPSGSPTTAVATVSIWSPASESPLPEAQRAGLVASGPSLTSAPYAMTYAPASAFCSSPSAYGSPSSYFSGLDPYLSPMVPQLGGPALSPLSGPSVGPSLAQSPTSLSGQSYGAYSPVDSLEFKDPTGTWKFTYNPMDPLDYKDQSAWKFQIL
Chain of ETV1 (P50549 whole entry): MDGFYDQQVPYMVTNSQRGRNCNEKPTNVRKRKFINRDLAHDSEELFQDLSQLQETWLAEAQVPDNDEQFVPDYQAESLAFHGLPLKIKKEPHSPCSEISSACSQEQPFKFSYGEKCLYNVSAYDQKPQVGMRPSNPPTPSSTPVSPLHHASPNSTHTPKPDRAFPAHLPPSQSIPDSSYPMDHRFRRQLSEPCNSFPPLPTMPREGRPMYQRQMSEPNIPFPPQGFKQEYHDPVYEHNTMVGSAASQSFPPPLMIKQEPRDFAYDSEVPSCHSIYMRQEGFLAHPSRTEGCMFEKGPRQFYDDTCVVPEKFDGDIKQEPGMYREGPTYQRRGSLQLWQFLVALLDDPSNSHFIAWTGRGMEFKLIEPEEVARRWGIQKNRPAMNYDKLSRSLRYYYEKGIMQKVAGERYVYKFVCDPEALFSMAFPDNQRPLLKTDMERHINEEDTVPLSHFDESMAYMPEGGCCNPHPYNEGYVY

In the case of TCCCCG, the binding signal in the test with FLI1 was 1.15 fold enrichment (6-mer frequency, TF over GST control); with ELK1, 1.22 fold enrichment (6-mer frequency, TF over GST control); in the test with GABPA, 1.32 fold enrichment (6-mer frequency, TF over GST control); with ERG, 1.2 fold enrichment (6-mer frequency, TF over GST control); in the test with ELF1, 1.23 fold enrichment (6-mer frequency, TF over GST control); with EHF, 1.35 fold enrichment (6-mer frequency, TF over GST control). For the same sequence, the binding signal was 1.18 fold enrichment (6-mer frequency, TF over GST control) with SPI1; 1.13 fold enrichment (6-mer frequency, TF over GST control) with SPIB; 1.13 fold enrichment (6-mer frequency, TF over GST control) in the test with ELK3; 1.17 fold enrichment (6-mer frequency, TF over GST control) in the test with FEV; 1.22 fold enrichment (6-mer frequency, TF over GST control) with ETV5; 1.16 fold enrichment (6-mer frequency, TF over GST control) with HSF1. Also, the binding signal was 1.04 fold enrichment (6-mer frequency, TF over GST control) with SPIC; 1.22 fold enrichment (6-mer frequency, TF over GST control) with ELF4; 1.12 fold enrichment (6-mer frequency, TF over GST control) with ELK4; 1.26 fold enrichment (6-mer frequency, TF over GST control) with ETV2; 1.27 fold enrichment (6-mer frequency, TF over GST control) in the test with ELF3; 1.21 fold enrichment (6-mer frequency, TF over GST control) with CRX. Further, the binding signal with ETV1 is 1.13 fold enrichment (6-mer frequency, TF over GST control).
